About 9,300 (1.5%) of roughly 640,000 compounds were called active. This excerpt belongs to a sample that is enriched for actives. Values without a mark were called inactive. Rule as the data show it: active = inhibition above about 32%; inactive = the rest.

Data on 91 compounds can be found in PubChem BioAssay AID1259422 (The Scripps Research Institute Molecular Screening Center, 2018).

A short description of this test: TEAD-YAP interaction inhibition, primary screen, TEAD-YAP interaction inhibitor project, luminescence, HEK-TIYL cells (AID 1259422).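 Also: 0% = median of test compound wells and 100% = reference inhibitor wells.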 Particulars: TEAD-Gal4/YAP UAS-luciferase luminescence, at 9.12 µM, stronger effect = higher value.
In the case of `CC(=O)N1CCN(Cc2nc(-c3ccc(Cl)cc3)cs2)CC1`, the inhibition (commonly the drop in the measured response relative to a control, in per cent) is 2.89%.

With `CC(=O)Nc1ccc(NC(=O)c2cc3nc(C)ccc3o2)cc1`, the inhibition is 6.06%. Under `Cc1nonc1CN(C)C(=O)c1cc(COc2cccc(C(F)(F)F)c2)on1` stands -10.6%; under `CCOCCCn1c(SCc2cc(=O)n3ccccc3n2)nc2ccccc2c1=O`, 0.02%; under `CCC(=O)N[C@@H]1c2ccccc2C2(CCN(Cc3cn[nH]c3-c3ccccc3)CC2)[C@H]1OC`, -3.33%.

Regarding `CC1CN(CC(=O)NCc2cc(-c3ccccc3)on2)Cc2ccccc2O1` (stereo unspecified), the inhibition is -5.63%. Under `Cc1nn(C(=O)N(C)c2ccccc2)c(C)c1Br` stands 5%. As to `CCOC(=O)CSC1=C(C#N)C(c2ccccc2)CC(=O)N1` (stereo unspecified), the inhibition was 53.9% (active).

In the case of `Fc1ccc(Nc2nc(NCc3ccccc3)c3ccccc3n2)cc1`, the inhibition is 42% (active). The value for `O=C(c1ccc2nc(N3CCCCC3)sc2c1)N1CCN(c2ccccc2)CC1` was -69.3%; that for `O=C(COc1cc(Cl)ccc1Cl)NCc1ccco1` was -2.94%. With `C=CCN1C(=S)NC2CC1(C)Oc1c(OC)cccc12` (stereo unspecified), the inhibition is 2.23%.

Consider `CN(C)c1cc(-c2nnc(SCc3ccccn3)n2C)nc(N(C)C)n1`, for which the inhibition is 1.09%. The value for `O=C(N/N=C/c1ccc2c(c1)OCO2)c1cc(O)c(O)c(O)c1` was 9.47%; that for `Cc1cccc(N(CC(O)c2ccccc2)S(=O)(=O)c2ccc3c(c2)OCCO3)c1` (stereo unspecified) was 2.94%.

`O=C1CCCC2=C1C(c1c(F)cccc1Cl)Nc1ccc(C(=O)c3ccccc3)cc1N2` (stereo unspecified): the inhibition was -16.1%. Under `COc1ccccc1N1CCN(/N=C(\C)c2cccs2)CC1` stands -19.5%; under `COc1ccc(OCC(=O)Nc2nc3ccc(C)cc3s2)cc1`, -5.48%.

With `CNC(=O)c1cc(F)ccc1Nc1cc(Nc2ccc3[nH]ncc3c2)ncc1C(F)(F)F`, the inhibition is 27.2%. Under `CCOC(=O)c1sc2nc(C)nc(N3CCCCC3)c2c1C` stands -2.79%; under `CC(=O)Nc1ccc(Nc2nc(N3CCC(N4CCOCC4)CC3)nc3c2ncn3-c2ccccc2)cc1`, 5.05%; under `CC(=O)Nc1cc(-c2nc3cc(C(C)C)ccc3o2)ccc1Cl`, -35.8%. The value for `NC(=O)c1c(NC(=O)c2cc(=O)c3ccccc3o2)sc2c1CCCCC2` was 32.9% (active); that for `CC(=O)Oc1cccc(C(=O)Nc2ccccc2Br)c1` was 14.5%. Under `O=C(O)/C(=C\c1ccccc1)NC(=O)c1ccc(Br)cc1` stands -2.04%. For `COc1ccc(-n2c(C)cc(C(=O)COC(=O)COc3ccccc3C=O)c2C)cc1`, the inhibition was 5.99%. The value for `CCCCCCOC1OC(COC(C)=O)C(OC(C)=O)C(OC(C)=O)C1NC(C)=O` (stereo unspecified) was 10.2%; that for `CCCCC(=O)NC(c1ccco1)c1ccc2cccnc2c1O` (stereo unspecified) was 26.7%; that for `Cc1cc(C(=O)NC(C)c2ccccc2)c2ccccc2n1` (stereo unspecified) was 5.1%. Under `CCOc1ccc(C2C(C#N)=C(N)N(c3cccc(C)c3)C3=C2C(=O)CC(C)(C)C3)cc1` (stereo unspecified) stands 56.6% (active).

In the case of `Cc1cccc(NC(=O)/C=C/c2ccc(F)cc2)c1`, the inhibition is 34.1% (active). Under `Cc1nc(NC(=O)CSc2nnc(-c3ccccc3)n2C)sc1C` stands 9.15%; under `Cc1ccc(-c2ncn(-c3ccc(Nc4ncc(F)c(-c5cccc(N6CCOCC6)c5)n4)cc3)n2)cn1`, 28.1%. For `Cc1ccc(C(=O)COC(=O)c2ccc(-n3cnnn3)cc2)cc1`, the inhibition was 11.7%. The value for `Cc1nc2c(c(=O)[nH]1)CN(Cc1cccn1C)CC2` was -16.9%. Under `N#C/C(=C\c1ccc(-c2ccc(S(N)(=O)=O)cc2)o1)C(N)=O` stands -6.41%; under `COc1ccc(NC(=O)CN2CCN(C)CC2)c(OC)c1`, -0.51%; under `O=c1oc2ccccc2cc1-c1cn2c(n1)sc1cc(Cl)ccc12`, 62.5% (active). Under `CCCS(=O)(=O)N1CCCc2ccc(NC(=O)CC(C)C)cc21` stands 3.52%; under `COc1ccc(/C=N/N=C2/NC(=O)CS2)c(OC)c1`, -13.7%. As for `CC(C)[C@@H](CO)Nc1ccc2ncc(-c3ccccc3F)n2n1`, the inhibition was 57.3% (active). The value for `N#Cc1ccc(-c2csc(NC(=O)c3cc([N+](=O)[O-])ccc3Cl)n2)cc1` was 14%; that for `O=C(c1ccc([N+](=O)[O-])cc1)N1CCN(c2cccc(Cl)c2)CC1` was -1.04%. Under `CCOc1ccc(NC(=O)c2ccc3c(=O)n(-c4ccc(F)cc4)c(=S)[nH]c3c2)cc1` stands 4.1%.

As for `C=CCNc1c(C)c(C)nc2cc(-c3ccc(OC)c(OC)c3)nn12`, the inhibition was -14.7%. Consider `O=c1cc(-c2ccccc2)nc(NNc2ccccc2)[nH]1`, for which the inhibition was 2.03%.

On to `Cn1c(=O)n(CC(=O)Nc2ccc(F)cc2)c(=O)c2ccccc21`, for which the inhibition is 14%. The value for `Cc1c(C(=O)N2CCN(Cc3ccc4c(c3)OCO4)CC2)sc2ncn(CC(=O)Nc3cccc(C(F)(F)F)c3)c(=O)c12` was -1.1%; that for `COc1cc(OC)c(OC)cc1/C=N/NC(=O)c1ccccn1` was -43.7%; that for `Nc1nc(Nc2nccc3ccccc23)nc2c1ncn2-c1ccsc1` was 53.2% (active). Regarding `O=C(Nc1ccc2[nH]ncc2c1)c1cccnc1OC1CCCN(Cc2ccccc2)C1` (stereo unspecified), the inhibition is -3.88%. For the compound `COc1ccccc1NC(=O)Nc1nnc(CSCc2ccc(F)cc2)s1`, the inhibition was 11.6%. Under `COc1ccc(C2C(C#N)=C(N)Oc3cc(C)n(Cc4ccco4)c(=O)c32)c(OC)c1` (stereo unspecified) stands 6.86%.

For the compound `c1ccc(Cc2nn3c(Cn4cnc5ccccc54)nnc3s2)cc1`, the inhibition is 6.31%. In the case of `O=C1CCCN1CCCNc1nc(Nc2ccncn2)nc2c1ncn2-c1ccsc1`, the inhibition is 50.5% (active).

As for `COc1ccc(C2=NOC(C(=O)NCc3ccco3)C2)cc1OC` (stereo unspecified), the inhibition is 46.8% (active). With `COc1cc(C(=O)Nc2ccc(C(=O)O)cc2)c2ccccc2n1`, the inhibition is -2.83%.

On to `C=C(C)C1C=C(C)/C(=N/NC(=O)c2ccc(N3CCCC3=O)cc2)CC1` (stereo unspecified), for which the inhibition is 0.92%. Take `O=c1c(/C=N/Nc2ccc(C(F)(F)F)cn2)c(Cl)nc2ccccn12`: the inhibition was 52.1% (active).

As for `CC(C)=CC(=O)Nc1ccc2c(c1)OCCO2`, the inhibition is 12.2%. The value for `CSCCOC(=O)c1[nH]c2c(c1C)C(=O)CC(c1cccs1)C2` (stereo unspecified) was 45.5% (active); that for `Cc1ccc(N2C(=O)c3cccc4c(Br)c([N+](=O)[O-])cc(c34)C2=O)c(C)c1` was 6.15%.

`COc1ccc(-c2nc(Nc3ccc(C)c(F)c3)c3ccccc3n2)cc1OC`: the inhibition was -0.35%. The value for `O=c1cc(-c2ccccc2)sc2ccc(Cl)cc12` was -23.1%; that for `Cc1nc(-c2ccc(NC(=O)c3cccs3)cc2)cs1` was 48.2% (active).

With `COc1ccc(C(=O)Nc2cc(C)nn2-c2nc3ccccc3[nH]2)cc1[N+](=O)[O-]`, the inhibition is 10.1%. The value for `CCOc1cc2c(cc1OCC)C(c1cc(OC)ccc1OC)NCC2` (stereo unspecified) was 6.48%; that for `O=C1c2ccc(Br)cc2C(=O)N1CNc1cccc(F)c1` was 2.19%. Under `c1ccc(Nc2nc(Nc3ncccn3)nc3c2ncn3-c2ccccc2)cc1` stands -25.3%.

Take `CCCNc1cc(-c2cccc(N)c2)ncn1`: the inhibition was -10.6%. `NC(=O)N/N=C/c1cn(-c2ccccc2)nc1-c1cc2ccccc2oc1=O`: the inhibition was 40.6% (active). Under `O=C(Nc1nc2ccccc2s1)c1sc2ccccc2c1Cl` stands 38.5% (active); under `Cc1sc2nc3n(c(=O)c2c1-c1cccs1)CCC3`, -2.17%. In the case of `CSCCC(=O)Nc1ccc(Cl)cc1`, the inhibition is 2.57%. The value for `CCOC(=O)C1=C(C)N=c2s/c(=C\c3ccc(-c4ccc([N+](=O)[O-])cc4)o3)c(=O)n2C1c1cccs1` (stereo unspecified) was 6.56%. The value for `COC(=O)C1=C(C)NC2=C(C(=O)CC(c3cccs3)C2)C1c1cccc(OCc2ccccc2)c1` (stereo unspecified) was 15.8%; that for `NC(=O)CN(c1cc(C(F)(F)F)ccc1Cl)S(=O)(=O)c1ccccc1` was -1.66%. The value for `COc1cc(Br)cc(/C=N\NC(=O)c2ccc(C)nc2)c1O` was 35.4% (active); that for `O=C(O)c1cc(N2C(=O)/C(=C/c3ccc(O)cc3)SC2=S)ccc1O` was 1.88%; that for `OC[C@@H]1CCCN1c1ccnc2c(-c3cccc4ccccc34)cnn12` was -40.1%.

For the compound `Cc1ccc(C2SCC(=O)N2c2ccc(C)cc2)cc1` (stereo unspecified), the inhibition is 35.1% (active). Under `N=C1S/C(=C/c2ccc(-c3cc(Cl)ccc3[N+](=O)[O-])o2)C(=O)N1c1nonc1N` stands 5.95%; under `Cc1ccc2nc3nc4c(C)cccc4c(N)c3cc2c1`, 43.1% (active); under `Clc1ccccc1-c1cnn2c(N3CCOCC3)ccnc12`, 16.7%. Under `CCCn1c(SCC(=O)Nc2nc(C)cs2)nnc1-c1ccccn1` stands 12.5%; under `COc1cc(Nc2cc(C)nc(Nc3nc4ccccc4n3C)n2)cc(OC)c1OC`, 1.6%.

Take `COc1ccc(NS(=O)(=O)c2cc(NC(=O)CCCNC(N)=O)ccc2OC)cc1`: the inhibition is 5.83%. The value for `Cc1ccc(S(=O)(=O)n2nc(C#N)c(C#N)c2N)cc1` was -5.77%; that for `COc1ccc(Nc2c(-c3ccccc3O)nc3cnccn23)cc1` was -0.84%. On to `CCn1c(COc2ccccc2OC)nnc1SCC(=O)NC`, for which the inhibition was 4.57%. Under `O=C(/C=C\c1ccccc1)Nc1cc2ccccc2cc1NC(=O)/C=C/c1ccccc1` stands -0.29%.
